High-throughput results (PubChem)
mHTT CaM bind = mutant huntingtin-calmodulin interaction inhibitors – biochemical, AlphaScreen, primary screen; P42858; AlphaScreen His-mHTT/GST-CaM binding, luminescence; inhibition, % at 15 µM; hit rate 3.6% among 190,000; AID 1671202, 2021;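 note: 0% = both proteins with DMSO and 100% = one protein alone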
Pf apPOL inh = Pf-apPOL inhibitors, biochemical, fluorescence. Plasmodium falciparum apicoplast DNA polymerase (apPOL). Recombinant Pf-apPOL, molecular beacon fluorescence, 1.5 h. inhibition, % at 10 µM. hit rate 0.25% among 210,000
Starred values were filed as active, the others as inactive; x = no result shown; + = active, no number. The entries come from a sample that favours hits as a whole. Cut-off read from the data, not from the text of the source: active = inhibition above about 50%; inactive = the rest.

SMILES	mHTT CaM bind	Pf apPOL inh
Oc1ccc(Nc2nc(-c3ccccc3)cs2)cc1	79*	-8
CCN(CCCNC(=O)c1nn(-c2ccccc2OC)c(=O)c2ccccc12)c1cccc(C)c1	62*	-1
CNC(=O)Nc1ccc(C2(C(=O)N3CCN(c4ccccc4)CC3)CCC2)cc1	11	1
CCOc1ccc(NC(=O)CSc2nnc(-c3ccco3)c(-c3ccco3)n2)cc1	82*	-3
CCOc1ccc2c(c1)-c1c(sn(-c3ccc(OC)cc3)c1=S)C(C)(C)N2	94*	x
O=C(c1ccc(Cl)c(Cl)c1)N1CCN(c2ccc(F)cc2[N+](=O)[O-])CC1	53*	-19
Cc1ccc(NC(=O)CSc2nnc3c(n2)[nH]c2ccccc23)cc1Cl	53*	3
CN1C(=O)NC(c2ccc(F)cc2)C2=C1CN(Cc1cccnc1)C2=O (stereo not given)	-3	1
Cc1cccc(-n2cc(C3CCN(C(=O)NCc4ccco4)CC3)cn2)c1	24	-3
CC1=NN(c2ccccc2)C(=O)/C1=C/c1ccc(N2CCOCC2)cc1	78*	7
CC1=NOC(=O)/C1=C/c1ccc(N2CCOCC2)cc1	16	5
COC(=O)c1ccc(-c2csc(NC(=O)Cc3cccs3)n2)cc1	-4	-2
O=C(CN1CCCC1)N1N=C(c2cccc(F)c2)CC1c1ccc2c(c1)OCO2 (stereo not given)	98*	-4
Cc1ccc(N2CCN(C(=O)c3ccc(N4CCNC(c5ccccc5)C4)nc3)CC2)cc1 (stereo not given)	73*	2
Cc1nnc(N2C(=O)C(O)=C(C(=O)c3ccco3)C2c2cccc([N+](=O)[O-])c2)s1 (stereo not given)	1	-5
COc1cc([N+](=O)[O-])ccc1-c1ccc(/C=C2/C(=O)N(c3cccc(Cl)c3)N=C2C)o1	0	-7
COc1nn(C)cc1C(=O)Nc1nnc(C2CC(=O)N(c3ccccc3)C2)o1 (stereo not given)	54*	-2
O=C(CCc1ccc2cc[nH]c2c1)NCc1ccc(F)c(Cl)c1	16	-6
O=C1c2cccc(N3CCOCC3)c2C(=O)c2cccc(Cl)c21	84*	-71
CN(C)c1ccc(C(=O)Nc2ccccc2Br)cc1	-6	-6
CC(C)(C)CC(C)(C)NC(=O)CN(c1cccc(C(F)(F)F)c1)S(=O)(=O)c1ccccc1	-7	1
O=[N+]([O-])c1cc(C(F)(F)F)cc([N+](=O)[O-])c1NCCCn1ccnc1	x	-4
COc1ccc(C2C3CCC=C3C(C#N)=C(N)C2(C#N)C#N)c(OC)c1 (stereo not given)	27	-3
COc1cc(OC)c(NC(=O)c2cnn3c4c(cnc23)CCCCCC4)cc1Cl	32	-3
Cc1ccc(CNC(=O)c2c[nH]n3c(=O)cc(CSc4ccc(Cl)cc4)nc23)cc1	65*	47
SMILES	mHTT CaM bind	Pf apPOL inh
Cc1nc(-c2cnccn2)nc2c1CCC(=O)N2Cc1ccccc1	9	-1
c1ccc(-c2nnc(-c3ccccn3)nc2-c2ccccc2)cc1	44	-2
CNC(=O)CN1C(=O)/C(=C/c2ccc(C(F)(F)F)cc2)Sc2ccccc21	19	-35
CCc1ccc(-n2c(CN3CCN(C(=O)NCCC(C)C)CC3)nc3cccnc32)cc1	23	-2
COc1ccccc1C=CC(=O)OCC1CCCN2CCCCC12 (stereo not given)	x	-15
COc1cc(OC)cc(C2=Cc3ccccc3C(CC(=O)c3ccco3)N2c2ccc(-c3cncnc3)cc2)c1 (stereo not given)	97*	-6
Cc1nn2c(N)cc(-c3ccccc3)nc2c1-c1ccccc1	83*	1
N#CC1=C(N)Oc2cc(O)c(C=Nc3ccc(Br)cc3)cc2C1c1ccco1 (stereo not given)	100*	1
Cc1ccccc1NC(=O)c1ccc(-c2cccc(F)c2)nc1	-1	8
CC(=O)N1CCc2[nH]c3ccc(C(=O)N4CCN(Cc5ccccc5)CC4)cc3c2C1	38	0
CNC(=O)c1ccc2c(c1)nnn2Cc1ccc(C)cc1	15	-7
O=C(Nc1ccccc1-c1nc2ccccc2[nH]1)c1ccccc1F	34	5
CCOCCCNC(=O)C1CCN(c2cnn(Cc3ccccc3)c(=O)c2)CC1	-2	-4
C1=CC2c3cccc4c3N(CC2C1)CC1CC=CC41 (stereo not given)	40	x
CCOC(=O)COc1ccc2c(c1)OC(=Cc1ccccc1Cl)C2=O	-2	-6
O=[N+]([O-])c1ccc(N=Cc2cc3c(cc2[N+](=O)[O-])OCO3)cc1	2	-6
CCN(CC)C(=O)c1ccc2c(c1)NC(=O)C(N1CCOCC1)S2 (stereo not given)	-5	-14
Cc1cc(=O)oc(C)c1C(=O)NCc1ccccn1	57*	-7
O=Cc1cc(OCc2ccccc2)ccc1O	76*	-3
Cc1ccc(C(=O)N2CC(=O)Nc3ccc(F)cc3C2c2ccc(F)cc2)cc1C (stereo not given)	11	-3
CCN(CC)CC(C)CNC(=O)C1CCN(S(=O)(=O)N2CCCC2)CC1 (stereo not given)	-4	-11
Cc1cc(C)n2nc(SCC(=O)Nc3cccc(Cl)c3)nc2n1	6	-9
